TbPYK inhibitor: inhibitors of Trypanosoma brucei pyruvate kinase; Q57TT1; TbPYK enzyme, Kinase-Glo Plus ATP luminescence, 45 min; Potency, µM (titrated, usually from 76.8 µM), for inactives: at the highest dose activity, negative = inhibition, actives largely listed as inhibitors; hit rate 0.12% among 410,000; AID 624173; note: % is set by controls: 0 for no effect and ±100 for the full control effect; nearly all actives have a fitted effect of over 50% in size
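Glycolytic pyruvate kinase of T. brucei was incubated with substrate, test compound and 130 uM ADP for 45 minutes at room temperature. Luminescent Kinase-Glo Plus signal was measured after 10 minutes.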
LmPK inhibitor: inhibitors of Leishmania mexicana pyruvate kinase | Potency, µM (series often up to 57.5 µM), for the others: at the highest dose activity change, negative = inhibition, hits mostly inhibitors | hit rate 0.37% among 290,000 | purified LmPK, Kinase-Glo ATP luminescence, 1 h; note: % is set by controls: 0 for no effect and ±100 for the full control effect
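Pyruvate kinase activity monitored as ATP production (luciferase luminescence). Conditions: 0.1 nM enzyme, 0.5 mM PEP, 0.1 mM ADP, 1 h, RT; normalized against uninhibited and no-enzyme wells.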
Sm TGR block: blocks Schistosoma mansoni thioredoxin glutathione reductase; Q962Y6; purified TGR, DTNB reduction, TNB absorbance 405 nm; Potency, µM (doses to about 114 µM), inactives show at the highest dose activity change, negative = inhibition, most hits filed as inhibitors; hit rate 3% among 360,000; AID 485364; note: % is set by controls: 0 for no effect and ±100 for the full control effect; nearly all actives have a fitted effect of over 60% in size
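First, TGR (20 nM dispensed) and NADPH were mixed with compound. Second, a 15 min room-temperature incubation followed. Third, further NADPH and then DTNB were added to start the reaction. Finally, TNB absorbance was monitored kinetically.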
RE007 growth inh: less growth of the S. pombe RE007 Vpr strain; hit rate 0.21% among 360,000; Potency, µM (highest dose often 92.2 µM), for the others: top-dose activity change, negative = less growth, usual class: inhibitors; S. pombe RE007 Vpr strain, BacTiter-Glo ATP luminescence, 24 h; active = well fitted falling curve with a large enough effect; inconclusive = small, poorly fitted or top-dose-only effect; inactive = no such curve, though single readings can be large or run the other way; note: % is set by controls: 0 for no effect and ±100 for the full control effect; nearly all actives have a fitted effect of over 50% in size
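Fission yeast strain RE007, carrying one chromosomally integrated HIV-1 vpr copy, was seeded at OD 0.01 in PMG+AL medium with 23 nL pinned compound. After 24 h at 30 °C and 99% humidity, viability was read by BacTiter-Glo luminescence.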
FBPA Giardia inh: Giardia lamblia aldolase inhibition | purified Giardia FBPA | Potency, µM (series often up to 59.6 µM), inactives show top-dose activity, negative = inhibition, most hits filed as inhibitors | hit rate 0.71% among 290,000; note: % is set by controls: 0 for no effect and ±100 for the full control effect; nearly all actives have a fitted effect of over 55% in size
Target sequence (A8B2U2 whole entry, looked up): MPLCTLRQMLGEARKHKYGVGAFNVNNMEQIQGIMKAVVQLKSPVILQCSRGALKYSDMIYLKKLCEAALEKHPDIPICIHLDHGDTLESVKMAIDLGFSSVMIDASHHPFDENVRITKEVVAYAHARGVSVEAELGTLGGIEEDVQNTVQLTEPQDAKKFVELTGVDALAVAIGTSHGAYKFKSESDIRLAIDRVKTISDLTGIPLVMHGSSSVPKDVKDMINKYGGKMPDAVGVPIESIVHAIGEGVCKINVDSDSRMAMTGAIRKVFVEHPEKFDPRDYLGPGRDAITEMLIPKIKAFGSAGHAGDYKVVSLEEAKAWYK
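Giardia FBPA (40 nM reagent) was preincubated 10 min at RT with compound (up to 57.5 uM final), then substrate plus GAPDH/TPI/NAD/arsenate coupling system with diaphorase/resazurin was added; resorufin fluorescence (525/598 nm) was read after 20 min.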
NS1 function inh: blocks influenza NS1 protein function. Potency, µM (highest dose often 46.1 µM), for inactives: at the top dose activity, positive = more growth. hit rate 0.4% among 270,000. AID 2326; calls by dose curve; note: actives are rising curves; nearly all actives have a fitted effect of over 50% in size
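Read-out: OD600 growth recovery of NS1-expressing budding yeast. Cells grown overnight at 30C in -URA glucose medium, washed, resuspended and diluted 1:100 in 2% galactose assay medium, pH 6.0. Same strain lacking NS1 served as positive control.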
Numbers without * were called inactive; ? = inconclusive; · = no result given; [ ] = remark or other dose. A selection: hits, their analogues and other compounds. The true share with any hit is near 3.5%. Unless noted, calls come from the whole dose curve; as a rule, active = well fitted curve in the direction sought with a large enough effect; inconclusive = small, poorly fitted or top-dose-only effect, or another doubt; inactive = no such curve, though single readings can be large; an effect the other way counts as inactive or inconclusive. Potency is the fitted concentration of half-maximal effect.

SMILES	TbPYK inhibitor	LmPK inhibitor	Sm TGR block	RE007 growth inh	FBPA Giardia inh	NS1 function inh
COc1ccccc1N1C(=O)CC(N2CCN(c3ccc(F)cc3)CC2)C1=O (stereo not given)	0.8%	-1.2%	44.7µM*	-1.7%	-4.6%	30.0%
Cc1csc(CN(C)C(=O)CC2C(=O)NCCN2Cc2ccc(F)cc2Cl)n1 (stereo not given)	-10.9%	-9.3%	12.6µM*	-6.3%	·	7.0%
O=C(c1ccccc1)c1nnc(-c2ccccc2F)o1	-25.2%	14.1µM*	-3.2%	-23.1%	-0.8%	-1.1%
CCC(C)(C)n1nnnc1C(c1cc2cc(C)cc(C)c2[nH]c1=O)N1CCN(Cc2ccc3c(c2)OCO3)CC1 (stereo not given)	-5.0%	8.4%	?	9.0%	-11.8%	6.6%
CC(C)CC(NS(=O)(=O)c1ccc2c(c1)oc(=O)n2C)C(=O)NCCc1ccc(Cl)cc1 (stereo not given)	-5.5%	·	1.8%	·	·	·
CCc1ccn2cc(-c3cc(-c4ccccc4)no3)nc2c1	-6.8%	15.8µM*	25.9%	-17.7%	-6.9%	-45.0%
Cc1ccc(/C=C2\C(=O)NC(=O)N(CCc3ccc(F)cc3)C2=O)s1	-4.7%	0.4%	?	2.0%	7.8%	·
O=C(Nc1ccccc1C(=O)OCc1cc(=O)n2c3c(sc2n1)CCCC3)c1ccccc1	3.6%	·	5.5%	·	·	·
Cc1cc(-c2n[nH]c(=S)n2Cc2ccccc2)cs1	3.55µM*	?	2.9%	10.7%	10.5%	3.0%
COc1ccccc1/C=C/C(=O)/C=C/c1ccccc1O	-5.2%	-1.0%	20µM*	-12.7%	-19.9%	-117.0%
O=S(=O)(c1cccc(NC(=S)Nc2ccc(Br)cc2Cl)c1)N1CCOCC1	-7.1%	5.5%	14.1µM*	5.0%	-9.2%	3.7%
S=c1[nH]nc(-c2ccccc2Cl)n1Cc1ccccc1	6.31µM*	-5.1%	4.2%	4.2%	-2.4%	0.5%
CCc1c(-c2n[nH]c(=S)n2Cc2ccccc2)csc1C	?	?	-3.1%	3.9%	16.3%	-39.2%
O=Cc1cccc(Oc2ccc([N+](=O)[O-])cc2[N+](=O)[O-])c1	0.8%	3.5%	44.7µM*	-13.8%	-29.5%	·
COc1cc(/C=N\NC(=O)CN2CCOCC2)ccc1OCC(=O)Nc1ccc(C)c(C)c1	-1.9%	0.9%	89.1µM*	22.4%	0.1%	-10.7%
Cc1ccc(C)c(-n2c(-c3csc(C)c3C)n[nH]c2=S)c1	?	7.08µM*	9.2%	5.2%	10.6%	14.5%
CN(C)C(CNC(=O)c1ccc(S(=O)(=O)Nc2ccccc2F)cc1)c1ccccc1 (stereo not given)	0.5%	0.9%	5.8%	4.6%	·	3.4%
CCOc1ccc(N2C(=O)CC(N3CCN(C(=O)CN4CCCC4)CC3)C2=O)cc1 (stereo not given)	-11.6%	-0.9%	35.5µM*	-15.6%	4.9%	-45.8%
Nc1nnnn1-c1ccccc1	0.3%	·	·	·	·	·
COCCN1Cc2cccc(C(=O)Nc3ccc(C)cc3C)c2C1=O	-0.2%	·	6.0%	·	·	·
CNC(=O)C(N)CSC(C)C1=C(C)c2cc3[n-]c(cc4nc(cc5[n-]c(cc1n2)c(C)c5CCC(=O)O)C(CCC(=O)O)=C4C)c(C)c3C(C)SCC(N)C(=O)NC.[Fe+2] (stereo not given)	0.9%	·	·	·	·	·
CN1CCN(C(=S)C(=O)Nc2ccc(Br)cc2)CC1	?	0.8%	·	5.8%	5µM*	1.7%
CC(C)CC(O)(c1ccccc1)C(CN1CCOCC1)c1ccccc1 (stereo not given)	0.6%	-6.1%	-10.3%	0.6%	-26.6%	-3.3%
Cc1ccc(/C=C2\C(=O)NC(=O)N(Cc3ccccc3Cl)C2=O)o1	-23.8%	-2.9%	?	16.2%	-3.2%	-5.9%
CC1CCN(c2nc3c(S(=O)(=O)c4cccc(Cl)c4)nnn3c3ccsc23)CC1	4.7%	·	32.8%	·	·	·

Bioassay records: PubChem BioAssay, National Center for Advancing Translational Sciences (NCATS)
